Experimental data taken from PubChem BioAssay (NCI).
This is part of a sample that, as a whole, favours compounds with a hit. Of some 83,000 tested, about 20% had one in any assay.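 48-hour exposure, single concentration, 96-well plates; percent growth endpoint where 0 means no net growth. Active: below 10.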 The source made the active and inactive calls.

What was measured:
Test in all cases: NCI-60 one-dose screen, 48 h (100 = growth as untreated, 0 = no growth, -100 = all killed)
Conditions in all cases: 10 µM
NCI-H23 lung = tested on: NCI-H23 lung
NCI-H226 lung = tested on: NCI-H226 lung
NCI-H322M lung = tested on: NCI-H322M lung
HOP-62 NSCLC = tested on: HOP-62 NSCLC
NCI-H460 lung = tested on: NCI-H460 lung
HOP-92 NSCLC = tested on: HOP-92 NSCLC
NCI-H522 lung = tested on: NCI-H522 lung
A549/ATCC NSCLC = tested on: A549/ATCC NSCLC
786-0 renal = tested on: 786-0 renal
COLO 205 colon = tested on: COLO 205 colon
DU-145 prostate = tested on: DU-145 prostate
K-562 leukemia = tested on: K-562 leukemia
MALME-3M melanoma = tested on: MALME-3M melanoma
MDA-MB-231 breast = tested on: MDA-MB-231 breast
RXF 393 renal = tested on: RXF 393 renal
SF-268 CNS = tested on: SF-268 CNS
SF-295 CNS = tested on: SF-295 CNS
SF-539 CNS = tested on: SF-539 CNS
UACC-257 melanoma = tested on: UACC-257 melanoma
M14 melanoma = tested on: M14 melanoma

Measured: growth

COC(=O)/C=C\C(=O)OC
inactive: NCI-H23 lung 106% | NCI-H226 lung 114% | NCI-H322M lung 125% | HOP-62 NSCLC 113% | NCI-H460 lung 111% | HOP-92 NSCLC 95.4% | NCI-H522 lung 89.2% | A549/ATCC NSCLC 100% | 786-0 renal 103% | COLO 205 colon 118% | DU-145 prostate 120% | K-562 leukemia 107% | MALME-3M melanoma 139% | MDA-MB-231 breast 104% | RXF 393 renal 110% | SF-268 CNS 113% | SF-295 CNS 114% | SF-539 CNS 103% | UACC-257 melanoma 106% | M14 melanoma 107%

O=C(CS)Nc1ccc2ccccc2c1
inactive: NCI-H23 lung 111% | NCI-H226 lung 121% | NCI-H322M lung 127% | HOP-62 NSCLC 120% | NCI-H460 lung 97.6% | HOP-92 NSCLC 101% | NCI-H522 lung 118% | A549/ATCC NSCLC 122% | 786-0 renal 105% | COLO 205 colon 112% | DU-145 prostate 113% | K-562 leukemia 96.8% | MALME-3M melanoma 126% | MDA-MB-231 breast 106% | RXF 393 renal 82.8% | SF-268 CNS 85.8% | SF-295 CNS 123% | SF-539 CNS 99.5% | UACC-257 melanoma 133% | M14 melanoma 111%

O=[N+]([O-])c1cccc(C(F)(F)F)c1
inactive: NCI-H23 lung 101% | NCI-H226 lung 98.5% | NCI-H322M lung 132% | HOP-62 NSCLC 96.9% | NCI-H460 lung 98.1% | HOP-92 NSCLC 87.8% | NCI-H522 lung 85.5% | A549/ATCC NSCLC 94.7% | 786-0 renal 107% | COLO 205 colon 108% | DU-145 prostate 120% | K-562 leukemia 119% | MALME-3M melanoma 135% | MDA-MB-231 breast 98% | RXF 393 renal 98.7% | SF-268 CNS 102% | SF-295 CNS 101% | SF-539 CNS 102% | UACC-257 melanoma 97.3% | M14 melanoma 97.9%

O=C(CN1CCNCC1)N1CCOCC1
inactive: NCI-H23 lung 93.3% | NCI-H226 lung 116% | NCI-H322M lung 106% | HOP-62 NSCLC 103% | NCI-H460 lung 117% | HOP-92 NSCLC 103% | NCI-H522 lung 111% | A549/ATCC NSCLC 95.4% | 786-0 renal 101% | COLO 205 colon 110% | DU-145 prostate 130% | K-562 leukemia 97.5% | MALME-3M melanoma 96.3% | MDA-MB-231 breast 110% | RXF 393 renal 123% | SF-268 CNS 110% | SF-295 CNS 102% | SF-539 CNS 99.5% | UACC-257 melanoma 109% | M14 melanoma 103%

[O-][N+](=Nc1cccc(Cl)c1)c1cccc(Cl)c1
inactive: NCI-H23 lung 94.5% | NCI-H226 lung 114% | NCI-H322M lung 95.9% | HOP-62 NSCLC 107% | NCI-H460 lung 99% | HOP-92 NSCLC 94.1% | NCI-H522 lung 148% | A549/ATCC NSCLC 95.1% | 786-0 renal 109% | COLO 205 colon 116% | DU-145 prostate 108% | K-562 leukemia 133% | MALME-3M melanoma 101% | MDA-MB-231 breast 102% | RXF 393 renal 102% | SF-268 CNS 110% | SF-295 CNS 104% | SF-539 CNS 92.8% | UACC-257 melanoma 117% | M14 melanoma 96.4%

CCOc1ccc2[nH]c(=S)sc2c1
inactive: NCI-H23 lung 94.4% | NCI-H226 lung 109% | NCI-H322M lung 105% | HOP-62 NSCLC 99.1% | NCI-H460 lung 110% | HOP-92 NSCLC 82.2% | NCI-H522 lung 104% | A549/ATCC NSCLC 103% | 786-0 renal 99.7% | COLO 205 colon 112% | DU-145 prostate 111% | K-562 leukemia 90.8% | MALME-3M melanoma 97.8% | MDA-MB-231 breast 104% | RXF 393 renal 116% | SF-268 CNS 103% | SF-295 CNS 111% | SF-539 CNS 106% | UACC-257 melanoma 104% | M14 melanoma 99%

CCOC(=O)C(=O)C=P(c1ccccc1)(c1ccccc1)c1ccccc1
inactive: NCI-H23 lung 99.4% | NCI-H226 lung 108% | NCI-H322M lung 98.2% | HOP-62 NSCLC 98.1% | NCI-H460 lung 103% | HOP-92 NSCLC 96.5% | NCI-H522 lung 90.1% | A549/ATCC NSCLC 100% | 786-0 renal 101% | COLO 205 colon 110% | DU-145 prostate 103% | K-562 leukemia 107% | MALME-3M melanoma 102% | MDA-MB-231 breast 99.2% | RXF 393 renal 106% | SF-268 CNS 97.9% | SF-295 CNS 97.8% | SF-539 CNS 103% | UACC-257 melanoma 111% | M14 melanoma 109%

O=[N+]([O-])c1ccc(/C=C/C=C/c2ccccc2)c(Cl)c1
inactive: NCI-H23 lung 89.8% | NCI-H226 lung 102% | NCI-H322M lung 96.4% | HOP-62 NSCLC 105% | NCI-H460 lung 84.5% | HOP-92 NSCLC 84.4% | NCI-H522 lung 80.9% | A549/ATCC NSCLC 89.8% | 786-0 renal 95.6% | COLO 205 colon 119% | DU-145 prostate 109% | K-562 leukemia 91.8% | MALME-3M melanoma 116% | MDA-MB-231 breast 89.6% | RXF 393 renal 103% | SF-268 CNS 111% | SF-295 CNS 98.7% | SF-539 CNS 99% | UACC-257 melanoma 95.1% | M14 melanoma 106%

Cc1cc(N)ccc1-c1ccc(N)cc1C
inactive: NCI-H23 lung 92.8% | NCI-H226 lung 102% | NCI-H322M lung 104% | HOP-62 NSCLC 89.9% | NCI-H460 lung 104% | HOP-92 NSCLC 47.6% | NCI-H522 lung 96.9% | A549/ATCC NSCLC 92.8% | 786-0 renal 101% | COLO 205 colon 103% | DU-145 prostate 110% | K-562 leukemia 106% | MALME-3M melanoma 120% | MDA-MB-231 breast 106% | RXF 393 renal 108% | SF-268 CNS 103% | SF-295 CNS 99.2% | SF-539 CNS 93.8% | UACC-257 melanoma 80.7% | M14 melanoma 94.7%

c1ncc2[nH]cnc2n1
inactive: NCI-H23 lung 104% | NCI-H226 lung 99.5% | NCI-H322M lung 85.7% | HOP-62 NSCLC 104% | NCI-H460 lung 105% | HOP-92 NSCLC 89.4% | NCI-H522 lung 89.2% | A549/ATCC NSCLC 86.7% | 786-0 renal 95.2% | COLO 205 colon 101% | DU-145 prostate 96.6% | K-562 leukemia 102% | MALME-3M melanoma 126% | MDA-MB-231 breast 111% | RXF 393 renal 112% | SF-268 CNS 104% | SF-295 CNS 116% | SF-539 CNS 98.3% | UACC-257 melanoma 87.1% | M14 melanoma 97.9%

CC(=O)c1ccc(C)c(N)c1
inactive: NCI-H23 lung 81.5% | NCI-H226 lung 95.8% | NCI-H322M lung 121% | HOP-62 NSCLC 99.6% | NCI-H460 lung 111% | HOP-92 NSCLC 92.9% | NCI-H522 lung 99.9% | A549/ATCC NSCLC 92.8% | 786-0 renal 103% | COLO 205 colon 110% | DU-145 prostate 110% | K-562 leukemia 102% | MALME-3M melanoma 107% | MDA-MB-231 breast 115% | RXF 393 renal 111% | SF-268 CNS 100% | SF-295 CNS 101% | SF-539 CNS 101% | UACC-257 melanoma 102% | M14 melanoma 92.5%

O/N=C/c1ccc(O)cc1O
inactive: NCI-H23 lung 105% | NCI-H226 lung 108% | NCI-H322M lung 117% | HOP-62 NSCLC 101% | NCI-H460 lung 109% | HOP-92 NSCLC 92% | NCI-H522 lung 86% | A549/ATCC NSCLC 91.4% | 786-0 renal 108% | COLO 205 colon 111% | DU-145 prostate 112% | K-562 leukemia 105% | MALME-3M melanoma 109% | MDA-MB-231 breast 105% | RXF 393 renal 112% | SF-268 CNS 105% | SF-295 CNS 107% | SF-539 CNS 104% | UACC-257 melanoma 87.7%

C=C1CC/C=C(\C)C(=O)C[C@@H]2[C@@H]1CC2(C)C
inactive: NCI-H23 lung 107% | NCI-H226 lung 107% | NCI-H322M lung 119% | HOP-62 NSCLC 119% | NCI-H460 lung 107% | HOP-92 NSCLC 88.4% | NCI-H522 lung 85.3% | A549/ATCC NSCLC 109% | 786-0 renal 104% | COLO 205 colon 110% | DU-145 prostate 102% | K-562 leukemia 102% | MALME-3M melanoma 103% | MDA-MB-231 breast 125% | RXF 393 renal 55.1% | SF-268 CNS 99.5% | SF-295 CNS 108% | SF-539 CNS 107% | UACC-257 melanoma 111% | M14 melanoma 98.3%

CN(C)c1ccc2oc(=O)c3ccccc3c2c1
inactive: NCI-H23 lung 98.3% | NCI-H226 lung 81.3% | NCI-H322M lung 94.8% | HOP-62 NSCLC 78% | NCI-H460 lung 97.3% | HOP-92 NSCLC 68.3% | NCI-H522 lung 97.1% | A549/ATCC NSCLC 105% | 786-0 renal 79.5% | COLO 205 colon 119% | DU-145 prostate 105% | K-562 leukemia 109% | MALME-3M melanoma 97.6% | MDA-MB-231 breast 77.6% | RXF 393 renal 106% | SF-268 CNS 100% | SF-295 CNS 102% | SF-539 CNS 80.4% | UACC-257 melanoma 106%

O=[N+]([O-])c1ccc(Sc2ccncn2)c([N+](=O)[O-])c1
active: NCI-H522 lung -62.2% | M14 melanoma 8.79%
inactive: NCI-H23 lung 60% | NCI-H226 lung 55.3% | NCI-H322M lung 106% | HOP-62 NSCLC 92.4% | NCI-H460 lung 99.3% | HOP-92 NSCLC 103% | A549/ATCC NSCLC 122% | 786-0 renal 69.7% | COLO 205 colon 27% | DU-145 prostate 85.4% | K-562 leukemia 26.3% | MALME-3M melanoma 86.6% | MDA-MB-231 breast 84.1% | RXF 393 renal 81.7% | SF-268 CNS 89% | SF-295 CNS 113% | SF-539 CNS 22.9% | UACC-257 melanoma 64.7%

COS(=O)(=O)c1ccc(Br)cc1
inactive: NCI-H23 lung 97.6% | NCI-H226 lung 101% | NCI-H322M lung 118% | HOP-62 NSCLC 95.6% | NCI-H460 lung 115% | HOP-92 NSCLC 98.1% | NCI-H522 lung 104% | A549/ATCC NSCLC 103% | 786-0 renal 111% | COLO 205 colon 104% | DU-145 prostate 102% | K-562 leukemia 136% | MALME-3M melanoma 119% | MDA-MB-231 breast 92.5% | RXF 393 renal 105% | SF-268 CNS 84.9% | SF-295 CNS 107% | SF-539 CNS 102% | UACC-257 melanoma 93%
